Assay results from PubChem BioAssay (NCI).
Compounds without any hit were thinned out: in the full panel of roughly 83,000, 20% have a hit.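 For each line, cells grew in 96-well plates with the test compound present at a single concentration for 48 hours.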 Unmarked numbers belong to inactive results. Active and inactive are the calls of the source. Rule for the calls: active = growth percent below 10; inactive = the rest.

How the values were obtained:
Test in all cases: NCI-60 one-dose screen, 48 h (100 = growth as untreated, 0 = no growth, -100 = all killed)
Details in all cases: 10 µM unless noted
[1] = system: NCI-H23 lung
[2] = system: NCI-H226 lung
[3] = system: NCI-H322M lung
[4] = system: HOP-62 NSCLC
[5] = system: NCI-H460 lung
[6] = system: HOP-92 NSCLC
[7] = system: NCI-H522 lung
[8] = system: 786-0 renal
[9] = system: COLO 205 colon
[10] = system: A549/ATCC NSCLC

`CCOC(=O)CC/C(C)=N\Nc1ccc([N+](=O)[O-])cc1` was tested, and the growth [1] was 99.5%, the growth [2] was 67.9% and the growth [3] was 77.3%. The growth [4] was 63.2%, the growth [5] was 27.1% and the growth [6] was 89.8%. The growth [7] was 38.8%, the growth [8] was 72.9% and the growth [9] was 34.7%.
`CCCCn1c(=O)c(C2CNC(=O)c3ccccc3N2)cc2ccccc21` (stereo not given) showed a growth [1] of 95%, a growth [2] of 111% and a growth [3] of 111%. The growth [4] was 91.8%, the growth [5] was 102% and the growth [6] was 95.2%. For the same molecule, the growth [7] was 92.5%, the growth [8] was 92.4% and the growth [9] was 111%.
Work on `O=C(COc1ccccc1)N1N=C(c2ccc(Cl)cc2)CC1c1c[nH]c2ccccc12` (stereo not given) yielded a growth [1] of 76.1%, a growth [2] of 65.2% and a growth [3] of 86.4%. For the same molecule, the growth [4] was 66.6%, the growth [5] was 47.9% and the growth [6] was 62.1%. For the same molecule, the growth [7] was 73.9%, the growth [8] was 71% and the growth [9] was 86.9%.
`COc1ccccc1CNCCCN1C(=O)c2ccc3c4c(ccc(c24)C1=O)C(=O)N(CCCNCCCCNCCCCN)C3=O` was tested, and the growth [1] was 6.63% (active), the growth [2] was 27% and the growth [3] was -21.5% (active). The growth [4] was 22.2%, the growth [5] was 0.275% (active) and the growth [6] was -6.2% (active). For the same molecule, the growth [7] was -40.8% (active), the growth [8] was 23.3% and the growth [9] was -45.4% (active).
In the case of `Cn1c(-c2nonc2NC(=O)c2ccc(F)cc2)nc2ccccc21`, the growth [1] is reported as 108%, the growth [2] is reported as 96% and the growth [3] is reported as 102%. It also gave a growth [4] of 120%, a growth [6] of 104% and a growth [7] of 95.2%. For the same molecule, the growth [10] was 98.1%, the growth [8] was 98.6% and the growth [9] was 117%.
Work on `O=C(CN1CCN(c2cc3c(cc2F)c(=O)c(C(=O)O)cn3C2CC2)CC1)Nc1ccc(C(=O)/C=C/c2ccccc2)cc1` yielded a growth [1] of 24%, a growth [2] of 57.4% and a growth [3] of 73.7%. The growth [4] was 59.4%, the growth [6] was 14.9% and the growth [7] was 10.6%. For the same molecule, the growth [10] was 4.12% (active), the growth [8] was 23.2% and the growth [9] was 108%.
In the case of `CC(=O)Nc1nc(C(=O)N2N=C(C)/C(=C/c3ccccc3)C2=O)cs1`, the growth [1] is reported as 108%, the growth [2] is reported as 107% and the growth [3] is reported as 102%. The growth [4] was 99.8%, the growth [5] was 106% and the growth [6] was 108%. The growth [7] was 85.4%, the growth [8] was 105% and the growth [9] was 103%.
`Clc1ccc(/C=C/c2nc(N3CCOCC3)c3nc(Cl)c(Cl)cc3n2)cc1` gave a growth [1] of 92.2%, a growth [2] of 106% and a growth [3] of 111%. For the same molecule, the growth [4] was 110%, the growth [6] was 94.1% and the growth [7] was 95.5%. For the same molecule, the growth [10] was 107%, the growth [8] was 92.2% and the growth [9] was 102%.
`NC(=O)c1ccc2c(c1)OCO2` was tested, and the growth [1] was 89.2%, the growth [2] was 98.5% and the growth [3] was 107%. It also gave a growth [4] of 112%, a growth [6] of 90.2% and a growth [7] of 91.9%. For the same molecule, the growth [10] was 105%, the growth [8] was 105% and the growth [9] was 113%.
Molecule `COc1ccc(Cl)cc1NC(N)=S` has a growth [1] of 94.6%, a growth [2] of 107% and a growth [3] of 108%. For the same molecule, the growth [4] was 110%, the growth [6] was 92.2% and the growth [7] was 80.7%. It also gave a growth [10] of 103%, a growth [8] of 102% and a growth [9] of 127%.
With `CCCCC[C@@H]1Cc2cc(O)c(C(=O)O)c3c2[C@H](C[C@@]2(CCCO2)O3)O1` the growth [1] was 103%, the growth [2] was 110% and the growth [3] was 121%. The growth [4] was 93.6%, the growth [6] was 4.89% (active) and the growth [7] was 89.7%. The growth [10] was 105%, the growth [8] was 103% and the growth [9] was 112%.
For `COc1ccc(C(=O)c2cc(OC)c(OC)c(OC)c2)cc1/C=C/C(=O)c1ccc(OC)c(OC)c1`, the growth [1] was 32.2%, the growth [2] was 55.6% and the growth [3] was 54.7%. The growth [4] was 58.6%, the growth [6] was 39.4% and the growth [7] was 3.99% (active). The growth [10] was 57.1%, the growth [8] was 55.9% and the growth [9] was 31.3%.
With `COc1cc(Cn2c(-c3nonc3N)nc3ccccc32)ccc1C` the growth [1] was 25.1%, the growth [2] was 50.3% and the growth [3] was 58.8%. For the same molecule, the growth [4] was 30.5%, the growth [6] was 39.8% and the growth [7] was -20% (active). The growth [10] was 24.2%, the growth [8] was 40.3% and the growth [9] was -9.7% (active).
`NC(=O)NNC(=O)c1ccccc1` showed a growth [1] of 103%, a growth [2] of 106% and a growth [3] of 109%. The growth [4] was 107%, the growth [6] was 103% and the growth [7] was 107%. The growth [10] was 101%, the growth [8] was 101% and the growth [9] was 118%.
`CCn1cc(C2NC(=O)c3cc(F)ccc3N2)c2cccc(Cl)c21` (stereo not given) showed a growth [1] of 30.8%, a growth [2] of 49.5% and a growth [3] of 45.5%. For the same molecule, the growth [4] was 28.5%, the growth [6] was 72% and the growth [7] was -22.1% (active). The growth [10] was 3.82% (active), the growth [8] was 42.3% and the growth [9] was -11.5% (active).
`O=C(CNc1c(Cl)cccc1Cl)Nc1ccc(-c2nc3ccccc3s2)cc1` was tested, and the growth [1] was 40.9%, the growth [2] was 54.4% and the growth [3] was 94.6%. The growth [4] was 118%, the growth [6] was 94.2% and the growth [7] was -93.4% (active). It also gave a growth [10] of 85.7%, a growth [8] of 24.1% and a growth [9] of 87.7%.
`CCC1=C[C@@H]2CN(C1)Cc1c([nH]c3ccccc13)[C@@](C(=O)OC)(c1cc3c(cc1OC)N(C=O)[C@H]1[C@@](O)(C(=O)OC)[C@H](OC(C)=O)[C@]4(CC)[C@@H]5C[C@@H]5CN5CC[C@]31[C@@H]54)C2` was tested, and the growth [1] was 15.7%, the growth [2] was 35.4% and the growth [3] was 48.8%. The growth [4] was 34%, the growth [6] was -16.4% (active) and the growth [7] was -0.697% (active). The growth [10] was 11%, the growth [8] was 25.8% and the growth [9] was -78.5% (active).
Molecule `NC(=O)c1c(NC(=O)c2ccc(OCC3CCCO3)cc2)sc2c1CCCC2` (stereo not given) has a growth [1] of 100%, a growth [2] of 83.8% and a growth [3] of 99.8%. It also gave a growth [4] of 108%, a growth [6] of 66.9% and a growth [7] of 87.3%. It also gave a growth [10] of 35.5%, a growth [8] of 95.5% and a growth [9] of 111%.
With `c1ccn2nnnc2c1` the growth [1] was 94.8%, the growth [2] was 111% and the growth [3] was 102%. For the same molecule, the growth [4] was 87%, the growth [6] was 103% and the growth [7] was 101%. It also gave a growth [10] of 94.3%, a growth [8] of 94.3% and a growth [9] of 90.6%.
`COc1ccc(C2=CC(c3ccc(Oc4ccnc5cc(Cl)ccc45)c(OC)c3)c3c(nc(OC)[nH]c3=O)N2)cc1` (stereo not given) was tested, and the growth [1] was 83.4%, the growth [2] was 88.9% and the growth [3] was 72.9%. It also gave a growth [4] of 81.8%, a growth [6] of 49.3% and a growth [7] of 75.7%. For the same molecule, the growth [10] was 65.5%, the growth [8] was 80.3% and the growth [9] was 102%.
For `COc1cc(-c2cc(/C=C3\CCCCC3=O)[nH]n2)cc(OC)c1OC`, the growth [1] was 95.5%, the growth [2] was 94.6% and the growth [3] was 95.3%. It also gave a growth [4] of 99.3%, a growth [6] of 86.4% and a growth [7] of 76.9%. The growth [10] was 95.1%, the growth [8] was 98.1% and the growth [9] was 108%.
For `Cc1cc(C(=O)CSc2nc3ccccc3c(=O)[nH]2)c(C)n1C`, the growth [1] was 97.7%, the growth [2] was 97.8% and the growth [3] was 100%. For the same molecule, the growth [4] was 93.5%, the growth [6] was 73.1% and the growth [7] was 98.9%. It also gave a growth [10] of 43.2%, a growth [8] of 91.9% and a growth [9] of 109%.
In the case of `CCOC(=O)c1cc(/C(=N\O)c2cc(OC)c(OC)c(OC)c2)n2c(C)cccc12`, the growth [1] is reported as 59.3%, the growth [2] is reported as 78.8% and the growth [3] is reported as 59.2%. For the same molecule, the growth [4] was 36.2%, the growth [6] was 54.6% and the growth [7] was -3.5% (active). It also gave a growth [10] of 48%, a growth [8] of 26.3% and a growth [9] of 21.2%.
In the case of `Nc1c(C(=O)Nc2cccc([N+](=O)[O-])c2)sc2nc3c(cc12)C(O)CCC3` (stereo not given), the growth [1] is reported as 67.6%, the growth [2] is reported as 80.8% and the growth [3] is reported as 78.2%. For the same molecule, the growth [4] was 55.1%, the growth [6] was 72.1% and the growth [7] was 28.3%. It also gave a growth [10] of 39.2%, a growth [8] of 68.7% and a growth [9] of 40.8%.
In the case of `O=C(CC(O)c1ccncc1)c1ccccc1` (stereo not given), the growth [1] is reported as -18.6% (active), the growth [2] is reported as 9.03% (active) and the growth [3] is reported as -8.53% (active). For the same molecule, the growth [4] was 22.9%, the growth [6] was 10.2% and the growth [7] was -36.6% (active). The growth [10] was 15.5%, the growth [8] was 9.96% (active) and the growth [9] was -54.7% (active).
`CCSc1nnc(Nc2ccc(C(C)C)cc2)s1` was tested, and the growth [1] was 79.3%, the growth [2] was 75% and the growth [3] was 97.6%. For the same molecule, the growth [4] was 91.5%, the growth [6] was 92.7% and the growth [7] was 87.2%. It also gave a growth [10] of 86.5%, a growth [8] of 86% and a growth [9] of 86.9%.
For `CC(C)C[C@H](NC(=O)Cn1ccc(NCc2ccccc2)cc1=O)B(O)O`, the growth [1] was 31.7%, the growth [2] was -75% (active) and the growth [3] was 91.3%. For the same molecule, the growth [4] was 44.9%, the growth [6] was 2.85% (active) and the growth [7] was -20.7% (active). It also gave a growth [8] of 20.6% and a growth [9] of 32%.
`CC/C=C\C/C=C\C[C@H](O)C/C=C1/C(=O)C=C[C@H]1C/C=C\CCC(=O)OC` was tested, and the growth [1] was 54.3% [8.25 µM], the growth [2] was 69.9% [8.25 µM] and the growth [3] was 90.2% [8.25 µM]. The growth [4] was 37.6% [8.25 µM], the growth [6] was 58.6% [8.25 µM] and the growth [7] was -30.8% [8.25 µM] (active). For the same molecule, the growth [10] was 53.4% [8.25 µM], the growth [8] was 44.7% [8.25 µM] and the growth [9] was 0.861% [8.25 µM] (active).
`O=C(Nc1ccc(Cl)cc1)c1cc(-c2ccc(F)cc2)c2sc(=O)[nH]c2n1` was tested, and the growth [1] was 5.26% (active), the growth [2] was 11.6% and the growth [3] was 13.2%. The growth [4] was 6.64% (active), the growth [6] was -24.2% (active) and the growth [7] was 3.59% (active). The growth [10] was 12.2%, the growth [8] was 14.5% and the growth [9] was 8.8% (active).
